SMILES strings stand for the structures. Unmarked numbers belong to inactive results. The source made the active and inactive calls.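 How the source made its calls, unless noted: active means mean inhibition above 46.68%, the untreated control wells mean plus 3 SD; inactive means the rest.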

The values that follow come from PubChem BioAssay.

The target of assay [1] is Nuclear receptor coactivator 1 (Homo sapiens) (UniProt Q15788). Kind of assay: SRC1 coactivator transcriptional activity inhibitors, confirmation, cell-based, luminescence, quadruplicate (AID 588820).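 Further: 0% = DMSO wells and 100% = gossypol 36 µM treated wells.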 The conditions noted are these: HEK293 GAL4-SRC1 luciferase reporter, at 3.6 µM, active compounds read high. On the technique in general: A reporter such as luciferase makes a cellular process visible.
Chain of Nuclear receptor coactivator 1 (Homo sapiens) (Q15788 whole entry, looked up, the tested form may be a part): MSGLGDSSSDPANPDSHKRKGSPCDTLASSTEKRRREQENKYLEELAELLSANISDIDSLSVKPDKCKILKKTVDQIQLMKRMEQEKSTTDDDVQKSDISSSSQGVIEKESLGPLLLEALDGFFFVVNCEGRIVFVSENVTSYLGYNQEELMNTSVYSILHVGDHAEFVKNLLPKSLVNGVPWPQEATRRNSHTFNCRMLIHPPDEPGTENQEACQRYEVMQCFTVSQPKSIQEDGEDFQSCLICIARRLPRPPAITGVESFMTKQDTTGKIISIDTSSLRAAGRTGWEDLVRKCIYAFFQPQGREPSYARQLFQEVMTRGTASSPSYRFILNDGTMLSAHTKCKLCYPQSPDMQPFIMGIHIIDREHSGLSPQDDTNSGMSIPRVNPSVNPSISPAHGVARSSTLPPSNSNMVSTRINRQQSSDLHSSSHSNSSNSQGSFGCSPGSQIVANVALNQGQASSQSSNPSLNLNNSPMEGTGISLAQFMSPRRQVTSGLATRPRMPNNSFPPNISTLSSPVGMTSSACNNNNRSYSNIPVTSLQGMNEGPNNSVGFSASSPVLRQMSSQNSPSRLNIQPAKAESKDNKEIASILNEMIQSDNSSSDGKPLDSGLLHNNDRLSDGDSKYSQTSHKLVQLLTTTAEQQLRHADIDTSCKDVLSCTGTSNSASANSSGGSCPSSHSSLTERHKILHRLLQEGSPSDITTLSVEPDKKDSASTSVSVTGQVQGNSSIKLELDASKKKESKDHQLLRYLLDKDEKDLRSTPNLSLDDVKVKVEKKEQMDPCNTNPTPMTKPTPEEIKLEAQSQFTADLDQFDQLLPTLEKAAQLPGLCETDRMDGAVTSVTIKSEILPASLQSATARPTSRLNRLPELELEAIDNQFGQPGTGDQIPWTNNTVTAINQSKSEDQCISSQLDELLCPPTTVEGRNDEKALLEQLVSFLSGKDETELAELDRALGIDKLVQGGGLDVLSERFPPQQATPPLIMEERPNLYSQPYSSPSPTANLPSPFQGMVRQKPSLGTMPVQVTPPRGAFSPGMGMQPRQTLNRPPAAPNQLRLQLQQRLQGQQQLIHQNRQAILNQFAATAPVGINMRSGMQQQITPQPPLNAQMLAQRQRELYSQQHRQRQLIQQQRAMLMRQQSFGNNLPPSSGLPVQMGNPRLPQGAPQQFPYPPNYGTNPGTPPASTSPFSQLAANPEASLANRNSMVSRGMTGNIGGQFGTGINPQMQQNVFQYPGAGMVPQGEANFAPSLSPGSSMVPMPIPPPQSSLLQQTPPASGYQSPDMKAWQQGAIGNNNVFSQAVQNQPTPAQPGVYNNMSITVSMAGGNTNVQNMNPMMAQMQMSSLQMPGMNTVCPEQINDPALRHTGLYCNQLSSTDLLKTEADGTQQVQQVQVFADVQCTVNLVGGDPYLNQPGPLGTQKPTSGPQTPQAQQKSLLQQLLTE

Assay [2] can be described thus: VP16 transactivation inhibitors, counter-screen for SRC1 inhibitor project, cell-based, luminescence, high throughput (AID 588824; in the data active means inhibition above about 25%). As to conditions: cell-based VP16 transactivation luciferase luminescence; at 3.6 µM; active compounds read high. Background: Counterscreens check selectivity or assay interference.

A word on the inhibition: it is the drop in the measured response relative to a control, in per cent. In the case of `NC(CO)C(=O)NNCc1ccc(O)c(O)c1O` (centres undefined), the inhibition in assay [1] was -18.8%; in assay [2] it was -2.94%.

On to `Cc1cc(C)c(CN2CCN(C(=O)Cn3cnc4c(OCc5ccccc5)ncnc43)CC2)c(C)c1`, for which the inhibition in assay [1] was 4.65%; in assay [2], 38.5% (active).

Consider `CCOc1ccc(-c2[nH]ncc2-c2ccc(Cl)cc2)c(O)c1`, for which the figures for the inhibition in assay [1] and in assay [2] were -8.3% and 3.27%, respectively.

Consider `COC(=O)c1cc2ccccn2c2c(C(=O)OC)c(C(=O)OC)cc1-2`, for which the inhibition in assay [1] is -58.3%; in assay [2] it was -27.2%.

As to `COc1ccc2nc(N3CCN(C(=O)c4ccc5ncsc5c4)CC3)sc2c1`, the inhibition was -5.74% in assay [1] and -0.4% in assay [2].

As to `CC[C@H](C)[C@H](NC(N)=O)C(=O)NCCc1ccc(OC)c(OC)c1`, the inhibition in assay [1] is -11%; in assay [2], -10.9%.

`COc1ccc(-c2nc(-c3ccc(NC(=O)c4ccncc4)cc3)no2)cc1OC`: the values for the inhibition in assay [1] and in assay [2] were -3.19% and 41.4% (active), respectively.

For `O=C(NCc1ccccc1)c1cc(S(=O)(=O)N2CCCCC2)ccc1N1CCOCC1`, the inhibition in assay [1] is -1.88%; in assay [2], 11.3%.

For `Cn1c(=O)c2[nH]c(COc3ccc(C(C)(C)C)cc3)nc2n(C)c1=O`, the inhibition is 29.4% in assay [1] and 18.8% in assay [2].

`O=C(CSc1nc(-c2cccs2)cc(C(F)(F)F)n1)Nc1cc(OCC(F)(F)C(F)F)cc([N+](=O)[O-])c1`: the inhibition in assay [1] was 17.1%; in assay [2], -0.51%.

`Cc1ccc(NNC(=O)C(=O)N2CCCCC2)cc1`: the inhibition in assay [1] is -16.9%; in assay [2], 11.6%.

As to `COc1ccc(C[C@H]2COC(=O)[C@@H]2Cc2ccc(OC3OC(CO)C(O)C(O)C3O)c(OC)c2)cc1OC` (some centres undefined), the inhibition was 9.39% in assay [1] and 31% (active) in assay [2].
